# Reference: publication PMC5540273 (PLoS ONE, 2017)
# Test system: BLK
# Conditions: concentration: 1 μM, replicates: in singlicate; n = 1
# 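Further: KINOMEscan kinase panel screen.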
row,SMILES,%Inh [%]
1,Cc1c2ccc(N(C)c3ccnc(Nc4cccc(S(N)(=O)=O)c4)n3)cc2nn1Cc1ccccc1.Cl.Cl [GW787226],82
2,Fc1ccc(-c2ncn(CCCN3CCOCC3)c2-c2cccnc2)cc1 [SB-211743],16
3,COc1ccc(Nc2ncc(C#N)c(Nc3ccccc3C(N)=O)n2)cc1N1CCN(C)CC1.Cl [GSK1558669],99.8
4,O=c1cc(N2CCOCC2)nc2n(Cc3cccc4ccccc34)ccn12 [GSK2333389],21
5,CCc1nc(-c2cccc(C)c2)c(-c2ccnc(NCc3ccccc3)c2)s1,0
6,O=C(NCCNc1ccnc(Nc2ccc(F)cc2)n1)c1cc2ccccc2s1 [GSK1379874],23
7,O=C(NCCNc1ccnc(Nc2ccc(F)cc2)n1)Nc1ccccc1F [GSK1379880],6
8,CN(C(=O)c1ccc(-c2cc(-c3c[nH]nc3-c3ccccn3)ccn2)cc1)C1CCOCC1 [GW810083],22
9,O=C(Nc1n[nH]c2cc(-c3cccc(F)c3)ccc12)C1CC1 [SB-735464],0
10,Cc1nnc(-c2ccc(C)c(-c3ccc(C(=O)Nc4ccc(NS(C)(=O)=O)cc4)cc3)c2)o1 [GW702865],14
11,COc1ccc(S(=O)(=O)NC2CCN(c3cc(C)nc(Nc4cccc(C#N)c4)n3)CC2)cc1.O=C(O)C(F)(F)F [GSK1653539],25
12,O=C(NOCC1CC1)c1ccc(F)c(F)c1Nc1ccc(I)cc1Cl,0
13,COc1cc2c(cc1OC[C@@H](O)CO)ncc1c3ccc(C#N)cc3[nH]c21,24
14,NS(=O)(=O)CCc1cccc(Nc2nccc(-c3c(-c4cccc(NC(=O)c5c(F)cccc5F)c4)nn4ccccc34)n2)c1 [GSK336735],99.7
15,COc1ccc(CNC(=O)NC2CCN(c3ccnc(Nc4ccc(OC)cc4)n3)C2)cc1 (stereo not shown) [GSK1379727],43
16,c1ccc(-c2cc(-c3c[nH]nc3-c3ccccn3)ccn2)cc1 [GW576604],37
17,Cn1cc(-c2ccc3c(c2)CCN3C(=O)Cc2ccccc2Cl)c2c(N)ncnc21 [GSK2608885],99.2

row,SMILES,%Inh [%]
1,Cc1nnc(-c2ccc3ncc(-c4ccc(S(C)=O)cc4)n3c2)o1 (stereo not shown),0
2,Cc1ccc(NC(=O)c2ccnc(N3CCN(C)CC3)c2)cc1-c1ccc(C(=O)NCC2CC2)cc1 [GW775604],0
3,CN(C1=C(c2ccccc2)C(=O)NC1=O)c1ccccc1 [SB-334860],0
4,Cc1ccc(C(=O)NCC(N)=O)cc1-n1c(C)cc(OCc2ccc(F)cc2F)c(Br)c1=O,14
5,NCC(NC(=O)c1cc(-c2cn[nH]c2)c(-c2ccnc3[nH]ccc23)s1)c1ccccc1.O=C(O)C(F)(F)F.O=C(O)C(F)(F)F (stereo not shown) [GSK1325775],0
6,CNc1ncnc2[nH]ncc12 [SKF-18355],0
7,CCCCCc1nc2c(N)ncnc2n1CCCCC [SKF-97255],16
8,C[C@@H](Oc1cc(-n2cnc3ccc(NC(=O)NC(C)(C)C)cc32)sc1C(N)=O)c1ccccc1Cl [GSK346294],0
9,Cl.Oc1cccc(Nc2ccnc3cc(-c4ccncc4)ccc23)c1 [GW494601],99.1
10,O=C1NC(=O)C(N2CCc3ccccc32)=C1c1cccc(Cl)c1 [SB-408010],0
11,Cc1cn2c(=O)cc(N3CCOCC3)nc2n1Cc1cccc(Cl)c1Cl [GSK2334006],37
12,N#Cc1c(N2CCOCC2)sc(-c2ccn[nH]2)c1-c1ccc(Cl)cc1,0
13,CC(=O)Nc1ccc(COc2ccc(Nc3ccnc4cc(-c5ccccn5)ccc34)cc2)cc1.Cl [GW440148],53
14,O=c1cc(N2CCOCC2)nc2n(Cc3cccc(C(F)(F)F)c3)ccn12 [GSK2297543],16
15,Fc1ccc(-c2nn3c(OCC(F)(F)F)cccc3c2-c2ccncc2)cc1 [GW514784],43
16,Cc1cccc(-c2nc(Nc3ccc4ncsc4c3)c3ccccc3n2)n1 [GW867588],11

# Test system: BMPR1A
# Conditions: concentration: 1 μM, replicates: in singlicate; n = 1
row,SMILES,%Inh [%]
1,Cc1c2ccc(N(C)c3ccnc(Nc4cccc(S(N)(=O)=O)c4)n3)cc2nn1Cc1ccccc1.Cl.Cl [GW787226],3
2,Fc1ccc(-c2ncn(CCCN3CCOCC3)c2-c2cccnc2)cc1 [SB-211743],0
3,COc1ccc(Nc2ncc(C#N)c(Nc3ccccc3C(N)=O)n2)cc1N1CCN(C)CC1.Cl [GSK1558669],0
4,O=c1cc(N2CCOCC2)nc2n(Cc3cccc4ccccc34)ccn12 [GSK2333389],0
5,CCc1nc(-c2cccc(C)c2)c(-c2ccnc(NCc3ccccc3)c2)s1,0
6,O=C(NCCNc1ccnc(Nc2ccc(F)cc2)n1)c1cc2ccccc2s1 [GSK1379874],0
7,O=C(NCCNc1ccnc(Nc2ccc(F)cc2)n1)Nc1ccccc1F [GSK1379880],0
8,CN(C(=O)c1ccc(-c2cc(-c3c[nH]nc3-c3ccccn3)ccn2)cc1)C1CCOCC1 [GW810083],0
9,O=C(Nc1n[nH]c2cc(-c3cccc(F)c3)ccc12)C1CC1 [SB-735464],16
10,Cc1nnc(-c2ccc(C)c(-c3ccc(C(=O)Nc4ccc(NS(C)(=O)=O)cc4)cc3)c2)o1 [GW702865],0
11,COc1ccc(S(=O)(=O)NC2CCN(c3cc(C)nc(Nc4cccc(C#N)c4)n3)CC2)cc1.O=C(O)C(F)(F)F [GSK1653539],0
12,O=C(NOCC1CC1)c1ccc(F)c(F)c1Nc1ccc(I)cc1Cl,0
13,COc1cc2c(cc1OC[C@@H](O)CO)ncc1c3ccc(C#N)cc3[nH]c21,5
14,NS(=O)(=O)CCc1cccc(Nc2nccc(-c3c(-c4cccc(NC(=O)c5c(F)cccc5F)c4)nn4ccccc34)n2)c1 [GSK336735],0
15,COc1ccc(CNC(=O)NC2CCN(c3ccnc(Nc4ccc(OC)cc4)n3)C2)cc1 (stereo not shown) [GSK1379727],0
16,c1ccc(-c2cc(-c3c[nH]nc3-c3ccccn3)ccn2)cc1 [GW576604],1
17,Cn1cc(-c2ccc3c(c2)CCN3C(=O)Cc2ccccc2Cl)c2c(N)ncnc21 [GSK2608885],10

row,SMILES,%Inh [%]
1,Cc1nnc(-c2ccc3ncc(-c4ccc(S(C)=O)cc4)n3c2)o1 (stereo not shown),9
2,Cc1ccc(NC(=O)c2ccnc(N3CCN(C)CC3)c2)cc1-c1ccc(C(=O)NCC2CC2)cc1 [GW775604],0
3,CN(C1=C(c2ccccc2)C(=O)NC1=O)c1ccccc1 [SB-334860],0
4,Cc1ccc(C(=O)NCC(N)=O)cc1-n1c(C)cc(OCc2ccc(F)cc2F)c(Br)c1=O,2
5,NCC(NC(=O)c1cc(-c2cn[nH]c2)c(-c2ccnc3[nH]ccc23)s1)c1ccccc1.O=C(O)C(F)(F)F.O=C(O)C(F)(F)F (stereo not shown) [GSK1325775],0
6,CNc1ncnc2[nH]ncc12 [SKF-18355],6
7,CCCCCc1nc2c(N)ncnc2n1CCCCC [SKF-97255],19
8,C[C@@H](Oc1cc(-n2cnc3ccc(NC(=O)NC(C)(C)C)cc32)sc1C(N)=O)c1ccccc1Cl [GSK346294],0
9,Cl.Oc1cccc(Nc2ccnc3cc(-c4ccncc4)ccc23)c1 [GW494601],84
10,O=C1NC(=O)C(N2CCc3ccccc32)=C1c1cccc(Cl)c1 [SB-408010],23
11,Cc1cn2c(=O)cc(N3CCOCC3)nc2n1Cc1cccc(Cl)c1Cl [GSK2334006],19
12,Cl.Cl.Cl.Fc1ccc(-c2ncn(C3CCNCC3)c2-c2ccnc(Nc3ccccc3)n2)cc1 [SB-238039],0
13,N#Cc1c(N2CCOCC2)sc(-c2ccn[nH]2)c1-c1ccc(Cl)cc1,21
14,CC(=O)Nc1ccc(COc2ccc(Nc3ccnc4cc(-c5ccccn5)ccc34)cc2)cc1.Cl [GW440148],0
15,O=c1cc(N2CCOCC2)nc2n(Cc3cccc(C(F)(F)F)c3)ccn12 [GSK2297543],0
16,Fc1ccc(-c2nn3c(OCC(F)(F)F)cccc3c2-c2ccncc2)cc1 [GW514784],0
17,Cc1cccc(-c2nc(Nc3ccc4ncsc4c3)c3ccccc3n2)n1 [GW867588],0
